Several values for one entry are separate records, joined by “and”; a condition that tells them apart may be missing. Equal values may be shown once. Records with an inconclusive call do not appear. A call without a number means that no potency is given here. Where a structure was tested more than once in an assay, its records may differ in their call. Activity calls are given as the source filed them. Unless noted, calls come from the whole dose curve; as a rule, active = well fitted curve in the direction sought with a large enough effect in the repeat runs; inconclusive = weak or mixed curves; inactive = no such curve, though single readings can be large; an effect the other way counts as inactive or inconclusive.
Legend:
[1] = qHTS assay for small molecule agonists of the p53 signaling pathway (AID 651631; calls by dose curve; note: nearly all actives have a fitted effect of over 15% in size; note: potency is the fitted concentration of half-maximal effect)
Summary of the method: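 Stably transfected HCT-116 cells (beta-lactamase behind p53 response elements) get compounds after a 5 h settling period; 16 h later at 37 °C, FRET substrate is loaded and fluorescence read after 2 h.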

[2] = qHTS assay for small molecules that induce genotoxicity in human embryonic kidney cells expressing luciferase-tagged ATAD5 (AID 651632); note: nearly all actives have a fitted effect of over 15% in size; note: potency is the fitted concentration of half-maximal effect
Summary of the method: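 HEK293T cells carrying luciferase-tagged ATAD5 were given compound or DMSO vehicle and incubated 16 hr at 37C, 5% CO2. Luciferase activity was read after 30 min at room temperature with Amplite; a rise signals genotoxic stress.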

[3] = qHTS assay for small molecule agonists of the p53 signaling pathway - cell viability (AID 651633; calls by dose curve;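 note: p53RE-bla HCT reporter cells with a stable beta-lactamase p53 reporter; series mostly up to about 83 µM; nearly all actives have a fitted effect of over 30% in size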)
Summary of the method: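 Viability counter-read: CellTiter-Glo luminescence (30 min, room temperature) in the same p53RE-bla plates. These plates had been exposed to compounds for 16 h at 37 C.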

[4] = qHTS assay for small molecules that induce genotoxicity in human embryonic kidney cells expressing luciferase-tagged ATAD5 - cell viability (AID 651634; calls by dose curve; note: nearly all actives have a fitted effect of over 25% in size; note: potency is the fitted concentration of half-maximal effect)
Summary of the method: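 HEK293T cells carrying luciferase-tagged ATAD5, 2,000 cells/well, exposed to compound for 15.5 hr at 37C. Viability read as live-cell protease activity by CellTiter-Fluor fluorescence after 30 min at 37C.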

[5] = qHTS assay for small molecule disruptors of the mitochondrial membrane potential - cell viability (AID 720634; calls by dose curve; note: nearly all actives have a fitted effect of over 20% in size; note: potency is the fitted concentration of half-maximal effect)
Summary of the method: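 HepG2 cells, 2,000 per well, attached overnight, then treated 1 hr at 37 C, 5% CO2. Viability read as ATP by CellTiter-Glo luminescence after 30 min at room temperature. Read in the same wells as the m-MPI membrane-potential dye assay.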

[6] = qHTS assay for small molecule disruptors of the mitochondrial membrane potential (AID 720635); note: potency is the fitted concentration of half-maximal effect
Summary of the method: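 Mitochondrial membrane potential tracked with Mito-MPS dye, red aggregates (ex 540/em 590 nm) against green monomers (ex 490/em 535 nm). Compound treatment 1 hr at 37C, dye 30 min in HepG2.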

[7] = qHTS assay to test for compound auto fluorescence at 590 nm (red) in HepG2 cells (AID 720674)
Summary of the method: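 1 hr compound incubation on HepG2 cells, 37 C, 5% CO2; plate read ex 540 nm / em 590 nm; intensities reported as Rose Bengal sodium equivalents.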

[8] = qHTS assay to test for compound auto fluorescence at 535 nm (green) in HepG2 cells (AID 720675)
[9] = qHTS assay to test for compound auto fluorescence at 460 nm (blue) in HEK293 cells (AID 720678)
Summary of the method: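 Triamterene serves as the blue fluorophore standard. Compound signal at 405/460 nm is read in HEK293 wells (2,000 cells, 10% dialyzed FBS) after overnight treatment at 37C.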

[10] = qHTS assay to test for compound auto fluorescence at 590 nm (red) in HEK293 cells (AID 720679)
Summary of the method: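 We plated HEK293 cells in 10% dialyzed FBS medium, let them adhere for 4-5 hr, then added 23 nL compound. Overnight at 37C and 5% CO2 preceded fluorescence measurement at 540/590nm.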

Structure (SMILES) | Potency [1] | Potency [2] | Potency [3] | Potency [4] | Potency [5] | Potency [6] | outcome [7] | outcome [8] | outcome [9] | outcome [10]
Cc1cccc(C)c1O | inactive | inactive | inactive | inactive | inactive | inactive | inactive | inactive | inactive | inactive
CN(C)Cc1cc(CN(C)C)c(O)c(CN(C)C)c1 | inactive | inactive | inactive | inactive | inactive | inactive | inactive | inactive | inactive | inactive
CCCCCCCCOc1ccc(C(=O)c2ccccc2)c(O)c1 | inactive | inactive | inactive | inactive | inactive | inactive and 61.1 µM (active) | – | inactive | inactive | inactive
CC1(C)O[C@@H]2[C@@H](CO[C@@]3(COS(N)(=O)=O)OC(C)(C)O[C@@H]23)O1 | inactive | inactive | inactive | inactive | inactive | inactive | – | inactive | inactive | inactive
CC(=O)Oc1ccccc1C(=O)O | inactive | inactive | inactive | inactive | inactive | inactive | – | inactive | inactive | inactive
Cc1cccc(Nc2cc(Cl)nc(SCC(=O)O)n2)c1C | inactive | inactive | inactive | inactive | inactive | inactive | inactive | inactive | inactive | inactive
CCCCOCCOCCOC(C)=O | inactive | inactive | inactive | inactive | inactive | inactive | inactive | inactive | inactive | inactive
C#C[C@]1(O)CC[C@H]2[C@@H]3CCC4=CC(=O)CC[C@@H]4[C@H]3CC[C@@]21CC | inactive | inactive | inactive | inactive | inactive and 48.6 µM (active) | inactive | inactive | inactive | inactive | inactive
COC(=O)C1CCC(C(=O)OC)CC1 (stereo not given) | inactive | inactive | inactive | inactive | inactive | inactive | inactive | inactive | inactive | inactive
C/C=C/c1ccc(O)c(OC)c1 | inactive | inactive | inactive | inactive | inactive | 61.1 µM (active) | inactive | inactive | inactive | inactive
CCOC(=O)C(C)(C)Oc1ccc(Cl)cc1 | inactive | inactive | inactive | inactive | inactive | inactive | – | inactive | inactive | inactive
Cc1cccc2ccccc12 | inactive | inactive | inactive | inactive | inactive | inactive | inactive | inactive | inactive | inactive
CCCCCCCC(=O)OCC(O)CO (stereo not given) | inactive | inactive | inactive | inactive | inactive | inactive | – | inactive | inactive | inactive
COc1ccc(O)cc1 | inactive | inactive | inactive | inactive | inactive | inactive | inactive | inactive | inactive | inactive
COCC(C)N (stereo not given) | inactive | inactive | inactive | inactive | inactive | inactive | – | inactive | inactive | inactive
C=C(C)OC(C)=O | inactive | inactive | inactive | inactive | inactive | inactive | – | inactive | inactive | inactive
COc1ccccc1NC(=O)CC(C)=O | inactive | inactive | inactive | inactive | inactive | inactive | – | inactive | inactive | inactive
Oc1cccc(O)c1 | inactive | inactive | inactive | inactive | inactive | inactive | inactive | inactive | inactive | inactive
Nc1cccc(N)c1 | inactive | inactive | inactive | inactive | inactive | 24 µM (active) | inactive | inactive | inactive | inactive
COc1ccc(C(=O)c2ccccc2)c(O)c1 | inactive | inactive | inactive | inactive | inactive | inactive | inactive | inactive | inactive | inactive
O=C1CCCCCN1 | inactive | inactive | inactive | inactive | inactive | inactive | inactive | inactive | inactive | inactive

Structure (SMILES) | Potency [1] | Potency [2] | Potency [3] | Potency [4] | Potency [5] | Potency [6] | outcome [7] | outcome [8] | outcome [9] | outcome [10]
C#C[C@]1(O)CC[C@H]2[C@@H]3CCc4cc(O)ccc4[C@H]3CC[C@@]21C | 8.41 µM (active) and 7.64 µM (active) and 6.11 µM (active) | inactive | inactive | 15.2 µM (active) | inactive | 13.3 µM (active) and 13.6 µM (active) and 17.2 µM (active) | – | inactive | inactive | inactive
CC(C)Cc1ccc(C(C)C(=O)O)cc1 (stereo not given) | inactive | inactive | inactive | inactive | inactive | inactive | – | inactive | inactive | inactive
COCCOCCOC | inactive | inactive | inactive | inactive | inactive | inactive | – | inactive | inactive | inactive
COC(=O)c1ccc(C=O)cc1 | inactive | inactive | inactive | inactive | inactive | inactive | – | inactive | inactive | inactive
Cc1c(N(C)CS(=O)(=O)O)c(=O)n(-c2ccccc2)n1C | inactive | inactive | inactive | inactive | inactive | inactive | inactive | inactive | inactive | inactive
CC(=O)OC/C=C(C)/C=C/C=C(C)/C=C/C1=C(C)CCCC1(C)C | inactive | inactive | inactive | inactive | inactive | inactive | inactive | inactive | inactive | inactive
CC(=O)CCC(C)C | inactive | inactive | inactive | inactive | inactive | inactive | – | inactive | inactive | inactive
CO[C@H]1C=CO[C@@]2(C)Oc3c(C)c(O)c4c(O)c(c(/C=N/N5CCN(C)CC5)c(O)c4c3C2=O)NC(=O)/C(C)=C\C=C[C@H](C)[C@H](O)[C@@H](C)[C@@H](O)[C@@H](C)[C@H](OC(C)=O)[C@@H]1C | inactive | inactive | inactive | 23.7 µM (active) and 48.8 µM (active) and 39 µM (active) | inactive | 10.6 µM (active) and 24.5 µM (active) and 11 µM (active) | inactive | inactive | inactive | inactive
C1CNCCN1 | inactive | inactive | inactive | inactive | inactive | inactive | inactive | inactive | inactive | inactive
Cc1cnc(NC(=O)C2=C(O)c3ccccc3S(=O)(=O)N2C)s1 | inactive | inactive | inactive | – | inactive | – | inactive | inactive | inactive | inactive
CCCCNC(=O)NS(=O)(=O)c1ccc(N)cc1 | inactive | inactive | – | inactive | inactive | inactive | inactive | inactive | inactive | inactive
O=c1cc[nH]c(=O)[nH]1 | inactive | inactive | – | inactive | inactive | inactive | – | inactive | inactive | inactive
CCN(CC)CCOC(=O)c1ccc(N)cc1 | inactive | inactive | inactive | inactive | inactive | – | – | inactive | inactive | inactive
NC(=O)NO | inactive | inactive | inactive | inactive | inactive | inactive | – | inactive | inactive | inactive
Cc1ccc(O)c(-n2nc3ccccc3n2)c1 | inactive | 9.44 µM (active) and 6.11 µM (active) | – | inactive | 30.6 µM (active) | 21.1 µM (active) and 60.6 µM (active) and 30.6 µM (active) | inactive | inactive | inactive | inactive
C[C@]12C[C@H](O)[C@H]3[C@@H](CCC4=CC(=O)CC[C@@]43C)[C@@H]1CC[C@@H]2C(=O)CO | inactive | inactive | inactive | inactive | inactive | inactive | – | inactive | inactive | inactive
OC[C@@H](O)[C@@H](O)[C@H](O)[C@H](O)CO | inactive | inactive | – | inactive | inactive | inactive | – | inactive | inactive | inactive
CC(O)COc1ccccc1 (stereo not given) | inactive | inactive | – | inactive | inactive | inactive | – | inactive | inactive | inactive
C=CC(=O)NC(C)(C)CS(=O)(=O)O | inactive | inactive | – | inactive | inactive | inactive | inactive | inactive | inactive | inactive
CC1=NN(c2ccccc2)C(=O)C1 | inactive | inactive | – | inactive | inactive | 11.9 µM (active) and 61.5 µM (active) | – | inactive | inactive | inactive
